Experimental data from PubChem BioAssay (NCATS).
Values joined by “and” are separate entries in the source; they are usually repeats but may differ in a detail not shown here. Equal entries are not always repeated. Inconclusive results are not listed. Active and inactive are the calls of the source. Calls follow the shape of the dose curve; as a rule, active = well fitted curve in the direction sought with a large enough effect; inconclusive = small, poorly fitted or top-dose-only effect, or another doubt; inactive = no such curve, though single readings can be large; an effect the other way counts as inactive or inconclusive.

What was measured:
[1] = qHTS of pediatric cancer cell lines to identify multiple opportunities for drug repurposing: Primary screen for SK-N-MC cells (AID 1347093); also: potency is read from the fitted curve at half-maximal effect
Method in brief: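 Metabolically active cells were quantified by ATP-dependent luminescence (CellTiter-Glo, 15 min at room temperature) following 48 h treatment. Cells had been plated at 500-1,000 per well and settled for 5 h beforehand.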

[2] = qHTS of pediatric cancer cell lines to identify multiple opportunities for drug repurposing: Primary screen for NB-EBc1 cells (AID 1347095); also: potency is read from the fitted curve at half-maximal effect
Method in brief: (§1)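 Quantitative HTS format: each compound titrated (MIPE 11 points from 0.78 nM, NPC 8 points from 0.59 nM) onto cells plated 5 hours earlier. After 48 h at 37 degrees C, CellTiter-Glo luminescence was recorded.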

[3] = qHTS of pediatric cancer cell lines to identify multiple opportunities for drug repurposing: Primary screen for U-2 OS cells (AID 1347096); also: nearly all actives have a fitted effect of over 50% in size
Method in brief: (§2)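 Viability after 48 h compound treatment at 37C, 500-1,000 cells/well, read as ATP luminescence with CellTiter-Glo. Primary screens used 11-point (MIPE, 0.78 nM-46 µM) or 8-point (NPC, 0.59 nM-46 µM) final concentrations; follow-up screens used 11-point dilutions.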

[4] = qHTS of pediatric cancer cell lines to identify multiple opportunities for drug repurposing: Primary screen for Saos-2 cells (AID 1347097); also: nearly all actives have a fitted effect of over 40% in size; also: potency is read from the fitted curve at half-maximal effect
Method in brief: as §1

[5] = qHTS of pediatric cancer cell lines to identify multiple opportunities for drug repurposing: Primary screen for LAN-5 cells (AID 1347100); also: potency is read from the fitted curve at half-maximal effect
Method in brief: as §2

[6] = qHTS of pediatric cancer cell lines to identify multiple opportunities for drug repurposing: Primary screen for BT-12 cells (AID 1347101); also: nearly all actives have a fitted effect of over 25% in size; also: potency is read from the fitted curve at half-maximal effect
Method in brief: (§3)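 Cells (500-1,000/well) rested 5 h, then received compounds for 48 h; metabolically active cells were measured by CellTiter-Glo luminescence. Final concentrations spanned up to 46 µM (MIPE, 11-point) or 0.59 nM-46 µM (NPC, 8-point) in primary screens, 11-point in follow-ups.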

[7] = qHTS of pediatric cancer cell lines to identify multiple opportunities for drug repurposing: Primary screen for Rh18 cells (AID 1347102); also: nearly all actives have a fitted effect of over 65% in size; also: potency is read from the fitted curve at half-maximal effect
Method in brief: as §2

[8] = qHTS of pediatric cancer cell lines to identify multiple opportunities for drug repurposing: Primary screen for OHS-50 cells (AID 1347103); also: nearly all actives have a fitted effect of over 40% in size; also: potency is read from the fitted curve at half-maximal effect
Method in brief: as §3

[9] = qHTS of pediatric cancer cell lines to identify multiple opportunities for drug repurposing: Primary screen for MG 63 (6-TG R) cells (AID 1347105); also: nearly all actives have a fitted effect of over 50% in size; also: potency is read from the fitted curve at half-maximal effect
Method in brief: as §1

[10] = qHTS of pediatric cancer cell lines to identify multiple opportunities for drug repurposing: Primary screen for control Hh wild type fibroblast cells (AID 1347106);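 also: series mostly up to about 46 µM; a drop in luminescence marks cytotoxicity and a rise apparent proliferation; nearly all actives have a fitted effect of over 55% in size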
Method in brief: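 Cells (500-1,000/well) in growth media were settled 5 h at 37 degrees C, then given compounds for 48 h. Viability was read as CellTiter-Glo luminescence. Primary runs used MIPE at 11 points (0.78 nM-46 µM) and NPC at 8 points (0.59 nM-46 µM); follow-ups used 11 points.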

[11] = qHTS of pediatric cancer cell lines to identify multiple opportunities for drug repurposing: Primary screen for SK-N-SH cells (AID 1347098); also: nearly all actives have a fitted effect of over 65% in size; also: potency is read from the fitted curve at half-maximal effect
Method in brief: as §3

[12] = qHTS of pediatric cancer cell lines to identify multiple opportunities for drug repurposing: Primary screen for NB1643 cells (AID 1347099); also: nearly all actives have a fitted effect of over 50% in size; also: potency is read from the fitted curve at half-maximal effect
Method in brief: as §1

[13] = qHTS of pediatric cancer cell lines to identify multiple opportunities for drug repurposing: Primary screen for Rh30 cells (AID 1347107); also: series mostly up to about 46 µM; nearly all actives have a fitted effect of over 75% in size
Method in brief: as §2

[14] = qHTS of pediatric cancer cell lines to identify multiple opportunities for drug repurposing: Confirmatory screen for SK-N-MC cells (AID 1347111);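 also: cells exposed to compound for 48 h before the readout; nearly all actives have a fitted effect of over 70% in size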; also: potency is read from the fitted curve at half-maximal effect
Method in brief: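 SK-N-MC cells at 500-1,000 cells/well in growth media were pre-incubated 5 h, then exposed to compounds at 11-point dilutions for 48 h at 37 degrees C, 5% CO2. Viability was read as CellTiter-Glo luminescence.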

[15] = qHTS of pediatric cancer cell lines to identify multiple opportunities for drug repurposing: Primary screen for RD cells (AID 1347104); also: nearly all actives have a fitted effect of over 55% in size; also: potency is read from the fitted curve at half-maximal effect
Method in brief: as §1

[16] = qHTS of pediatric cancer cell lines to identify multiple opportunities for drug repurposing: Primary screen for BT-37 cells (AID 1347094); also: potency is read from the fitted curve at half-maximal effect
Method in brief: as §1

[17] = qHTS of pediatric cancer cell lines to identify multiple opportunities for drug repurposing: Primary screen for Rh41 cells (AID 1347108); also: nearly all actives have a fitted effect of over 70% in size; also: potency is read from the fitted curve at half-maximal effect
Method in brief: as §1

[18] = qHTS of pediatric cancer cell lines to identify multiple opportunities for drug repurposing: Confirmatory screen for NB1643 cells (AID 1347109); also: nearly all actives have a fitted effect of over 45% in size
Method in brief: as §2

[19] = qHTS of pediatric cancer cell lines to identify multiple opportunities for drug repurposing: Confirmatory screen for A673 cells (AID 1347110); also: nearly all actives have a fitted effect of over 65% in size; also: potency is read from the fitted curve at half-maximal effect
Method in brief: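 Forty-eight-hour viability assay. Follow-up compounds ran at 11-point dilutions; positive control bortezomib at 2.3 uM final, neutral control DMSO.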

Measured: Potency

CCn1c(-c2nonc2N)nc2cnc(Oc3cccc(NC(=O)c4ccc(OCCN5CCOCC5)cc4)c3)cc21
inactive: [2] | [3] | [7] | [9] | [10]
active: [1] 7.43 µM | [4] 0.662 µM | [5] 2.96 µM | [6] 6.11 µM | [8] 15.3 µM

CN(C)c1ccc(C2Nc3ccc4ccccc4c3C3=C2C(=O)CC(C)(C)C3)cc1Br (stereo unspecified)
active: [1] 7.43 µM | [12] 20.9 µM | [14] 19.1 µM
inactive: [2] | [3] | [11] | [5] | [6] | [7] | [10] | [13]

N#Cc1ccc(C(c2ccc(C#N)cc2)n2cncn2)cc1
inactive: [2] | [3] | [5] | [7] | [10]

COc1ccc(-c2c(-c3ccc(O)cc3O)n[nH]c2C)cc1
inactive: [3] | [7] | [15] | [9] | [10]
active: [2] 38.2 µM | [8] 44.4 µM

NCCCC(N)(C(=O)O)C(F)F (stereo unspecified)
not listed: [1] | [5] | [12]
inactive: all other assays above

O=c1ncn2nc(Sc3ccc(F)cc3F)ccc2c1-c1c(Cl)cccc1Cl
inactive: [2] | [12] | [7] | [15] | [9] | [10] | [13]

CC1(C)CNc2cc(NC(=O)c3cccnc3NCc3ccncc3)ccc21
active: [2] 9.35 µM | [5] 20.9 µM
inactive: [3] | [15] | [10] | [13]

NNCCc1ccccc1
inactive: [16] | [2] | [4] | [7] | [8] | [15] | [9] | [10] | [13] | [17]

CC(C)(N)C(=O)N[C@H](COCc1ccccc1)C(=O)N1CCC2(CC1)CN(S(C)(=O)=O)c1ccccc12
active: [1] 23.5 µM | [11] 30.4 µM | [12] 23.5 µM | [8] 27.3 µM | [15] 26.4 µM
inactive: [2] | [3] | [4] | [5] | [10]

CNC(=O)c1ccccc1Sc1ccc2c(/C=C/c3ccccn3)n[nH]c2c1
inactive: [15] | [13]
active: [1] 2.99 µM | [2] 1.5 µM | [4] 13.3 µM | [6] 17.4 µM | [7] 10.6 µM | [8] 17.4 µM

N=c1nc(N2CCCCC2)cc(N)n1O
not listed: [1] | [5] | [14] | [15] | [18] | [19]
inactive: all other assays above

CCN(c1ccccc1)c1cc(NC)[n+](C)c(C)n1
not listed: [2] | [5] | [11] | [14] | [16] | [18] | [19]
inactive: all other assays above

CC1(C)Cc2c(-c3ccccc3)c(-c3ccc(Cl)cc3)c(CC(=O)O)n2C1
active: [1] 26.4 µM | [4] 33.2 µM
inactive: [3] | [7] | [10]

CNC(=O)c1ccc(C)c(-n2c(C)cc(OCc3ccc(F)cc3F)c(Br)c2=O)c1
active: [5] 20.9 µM | [8] 24.3 µM
inactive: [16] | [3] | [11] | [15] | [10]

CCc1cc(Nc2nccc(-c3c(-c4ccc(OC)c(C(=O)Nc5c(F)cccc5F)c4)nc4ccccn34)n2)c(OC)cc1N1CCC(N2CCN(S(C)(=O)=O)CC2)CC1
active: [4] 18.7 µM | [11] 21.5 µM | [9] 18.7 µM
inactive: [3] | [12] | [7]

Nc1nc2ccc(OC(F)(F)F)cc2s1
active: [19] 18.5 µM
not listed: [1] | [4] | [5] | [6] | [8] | [16] | [18]
inactive: all other assays above

CCOC(=O)N[C@@H]1CC[C@@H]2[C@@H](C1)C[C@H]1C(=O)O[C@H](C)[C@H]1[C@@H]2C=Cc1ccc(-c2cccc(F)c2)cn1
inactive: [7] | [9] | [10]
active: [1] 16.6 µM | [4] 5.9 µM | [11] 21.5 µM | [12] 16.6 µM

NC(=O)c1ccc(-c2nc(-c3ccc4c(c3)OCCO4)c(-c3ccccn3)[nH]2)cc1
inactive: [1] | [3] | [4] | [12] | [5] | [6] | [7] | [15] | [9] | [10]

Clc1ccc(Nc2nnc(Cc3ccncc3)c3ccccc23)cc1
active: [1] 2.35 µM | [11] 21.7 µM | [8] 19.5 µM
inactive: [2] | [3] | [4] | [12] | [15] | [10] | [13] | [17]

C#Cc1cccc(Nc2ncnc3cc(OCCOC)c(OCCOC)cc23)c1
inactive: [3] | [15] | [9] | [13]
active: [1] 1.05 µM and 7.5 µM | [16] 19.3 µM and 11 µM | [4] 16.6 µM | [12] 5.9 µM | [6] 24.3 µM | [7] 18.7 µM | [8] 19.3 µM and 6.92 µM | [17] 11.8 µM | [14] 14.7 µM

CN[C@@H](C)C(=O)N[C@H]1CCCC[C@H]2CC[C@@H](C(=O)N[C@@H](c3ccccc3)c3cn(CCCCc4ccc(CCCCn5cc([C@@H](NC(=O)[C@@H]6CC[C@@H]7CCCC[C@H](NC(=O)[C@H](C)NC)C(=O)N76)c6ccccc6)nn5)cc4)nn3)N2C1=O
inactive: [3] | [12] | [9] | [10]
active: [1] 6.62 µM | [6] 27.3 µM | [7] 14.8 µM

COc1ccc(COc2cc3oc(=O)c4cc(C(C)O)ccc4c3cc2OC)cc1 (stereo unspecified)
inactive: [3] | [12] | [5]
active: [2] 10.5 µM | [4] 14.8 µM | [9] 18.7 µM | [17] 18.7 µM

COc1cc(Oc2ccnc3cc(OC)c(OC)cc23)ccc1NC(=O)NC(C)c1nccs1 (stereo unspecified)
inactive: [16] | [3] | [12] | [7] | [15] | [10]
